Compound activity: PubChem BioAssay, National Center for Advancing Translational Sciences (NCATS)
Tau fibril ThT – blocks human tau fibril formation measured by thioflavin T; P10636; recombinant tau K18 P301L, heparin-induced fibrillization, ThT fluorescence; Potency, µM (highest dose often 57.4 µM), hits mostly inhibitors; actives 2.1% (n = 270,000); AID 1460; further: nearly all actives have a fitted effect of over 55% in size
Target sequence (P10636 561-689 P618L limits assumed): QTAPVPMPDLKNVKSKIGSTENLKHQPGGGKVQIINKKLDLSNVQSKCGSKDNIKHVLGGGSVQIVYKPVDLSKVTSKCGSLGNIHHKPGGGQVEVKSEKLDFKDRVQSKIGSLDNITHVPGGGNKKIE
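In this qHTS, human K18 P301L tau is incubated with compound and heparin for 6 hr at 37 C, and Thioflavin T fluorescence then reports fibril load.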
GoLoco inh red – RGS12 GoLoco-Gai1 interaction inhibition. Gai1:RGS12 GoLoco peptide FP, rhodamine, 10 min. Potency, µM (titrated, usually from 61.6 µM), actives largely listed as inhibitors. actives 0.44% (n = 230,000). AID 880; active means well fitted inhibition curve with a large enough effect, not every such curve was filed as active; inactive means no such curve, though single readings can be large or run the other way; further: nearly all actives have a fitted effect of over 30% in size
TRb SRC2 PPI – disrupts binding of human TR beta to SRC2. P10828. TRbeta-SRC2 peptide binding, fluorescence polarization; receptor liganded with 1 µM T3. Potency, µM (series often up to 106 µM), usual class: inhibitors. actives 0.065% (n = 280,000). AID 1469; further: nearly all actives have a fitted effect of over 50% in size
Target sequence (P10828 whole entry, looked up): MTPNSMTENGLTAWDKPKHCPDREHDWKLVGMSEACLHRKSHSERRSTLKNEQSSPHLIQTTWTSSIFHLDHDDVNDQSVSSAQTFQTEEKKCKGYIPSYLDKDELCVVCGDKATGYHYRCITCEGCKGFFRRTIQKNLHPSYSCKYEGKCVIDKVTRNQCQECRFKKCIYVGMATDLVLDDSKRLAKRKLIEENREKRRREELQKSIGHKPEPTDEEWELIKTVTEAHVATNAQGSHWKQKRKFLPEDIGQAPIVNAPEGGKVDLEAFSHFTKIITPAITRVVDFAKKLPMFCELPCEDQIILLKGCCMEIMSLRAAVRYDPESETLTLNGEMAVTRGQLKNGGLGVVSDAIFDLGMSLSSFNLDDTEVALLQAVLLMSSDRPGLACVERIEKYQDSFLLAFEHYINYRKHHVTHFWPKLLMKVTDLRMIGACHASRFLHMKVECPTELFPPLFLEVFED
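Read-out is fluorescence polarization (555 nm excitation, 632 nm emission) of a Texas Red SRC2 coactivator peptide; loss of signal reflects blocked binding to human TRb ligand-binding domain in the presence of 1 uM T3.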
Tau fibril FP – tau fibrillization inhibition (FP) | Potency, µM (top dose mostly 57.7 µM), most hits filed as inhibitors | K18 P301L tau heparin fibrillization, Alexa594 FP, 6 h | actives 0.39% (n = 280,000) | P10636; further: nearly all actives have a fitted effect of over 55% in size
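Steps: dispense K18 P301L tau (15 uM plus 0.24 uM Alexa 594 tracer, final) in pH 7 sodium acetate; add compound; add heparin (20 uM final); incubate 6 hr, 37 C; add ThT (30 uM final); after 1 hr ambient, read FP.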
TR SRC2 fluor cs – counter-screen for TRb-SRC2 inhibitors: fluorescence interference. Potency, µM (series often up to 106 µM). AID 1479. actives 0.29% (n = 280,000). TRb/SRC2 Texas Red total fluorescence interference; active means well fitted curve in either direction with a large enough effect; inconclusive means small, poorly fitted or top-dose-only effect
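Flags fluorescent or light-absorbing compounds by total fluorescence, S + 2P, at 555 nm excitation and 632 nm emission. Mixture: 20 nM Texas Red SRC2 peptide, 0.6 uM human TRb LBD, 1 uM T3, 5% DMSO; compound exposure 5 h at ambient temperature.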
Tau fluor cs – counter-screen for tau fibril formation inhibitors; tau K18 P301L (four-repeat tau fragment) Alexa594 fluorescence, heparin fibrillization; Potency, µM (titrated, usually from 57.7 µM); actives 0.93% (n = 280,000); AID 1463; further: nearly all actives have a fitted effect of over 55% in size
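Human K18 P301L tau (15 uM unlabeled plus 0.24 uM Alexa 594-labeled, final) in 100 mM sodium acetate pH 7 was mixed with compound and 20 uM heparin and incubated 6 hr at 37 C.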
Each line names hits and unclear results; the compound was inactive in the other large screens; ! = not confirmed by another sample; [ ] = remark or other dose. A selection: hits, their analogues and other compounds. The true share with any hit is near 3.2%. Unless noted, the call rests on the fitted dose curve; in most records, active means well fitted curve in the direction sought with a large enough effect; inconclusive means small, poorly fitted or top-dose-only effect, or another doubt; inactive means no such curve, though single readings can be large; an effect the other way counts as inactive or inconclusive.

Cc1nn(CCCC(=O)Nc2cc(Oc3ccccc3)cc([N+](=O)[O-])c2)c(C)c1[N+](=O)[O-]	Tau fluor cs 10µM[quencher] (no result: GoLoco inh red)
CN(C)c1ccc(/C=N/N2C(=S)SC(C)(C)C2N(O)C(=O)Nc2ccc([N+](=O)[O-])cc2)cc1 (stereo unspecified)	Tau fibril ThT 18µM, Tau fluor cs 11µM[quencher]
Cc1cc(Nc2cccc(Cl)c2)nc2ccc(NC(=O)c3cccnc3)cc12	Tau fibril ThT inconclusive, Tau fluor cs 7.9µM[quencher] (no result: GoLoco inh red)
Cc1oc(-c2ccccc2F)nc1CSCC(=O)NCCc1ccccc1	Tau fibril ThT inconclusive, TR SRC2 fluor cs 0.13µM[quencher] (no result: GoLoco inh red)
C[C@H](NC(=O)[C@@H](Cc1c[nH]c2ccccc12)NC(=O)[C@@H](N)Cc1cnc[nH]1)C(=O)N[C@@H](Cc1c[nH]c2ccccc12)C(=O)N[C@H](Cc1ccccc1)C(=O)N[C@@H](CCCCN)C(N)=O	none (no result: Tau fibril ThT, GoLoco inh red, Tau fibril FP, Tau fluor cs)
CCN1CCN(c2ccc(NC(=O)CCc3c(C)nc4c(-c5ccc(F)cc5)c(C)nn4c3C)cc2)CC1	Tau fibril ThT inconclusive, Tau fluor cs 17.8µM[quencher]
O=C(O)C1Nc2c(C(=O)N3CCOCC3)cccc2C2C=CCC12 (stereo unspecified)	Tau fibril ThT 14µM, Tau fibril FP inconclusive, Tau fluor cs inconclusive
[O-][n+]1c2c(c3c4non(O)c4ccc31)CCCC2	Tau fibril ThT 14µM, Tau fluor cs inconclusive
CC(=O)Nc1cccc(C(=O)/C=C/c2ccc(/C=C/C(=O)c3cccc(NC(C)=O)c3)cc2)c1	Tau fibril ThT inconclusive, Tau fluor cs inconclusive
CCN(CC)CCCC(C)n1c(-c2ccccc2)nc2c(NC3CCCCC3)nc(C)nc21 (stereo unspecified)	none
O=C(C[n+]1ccccc1)Nc1c(Cl)cc(Cl)cc1Cl	Tau fibril ThT 18µM
Cn1c(CN2CCOCC2)nc2cc(NC(=O)c3ccccc3[N+](=O)[O-])ccc21	TR SRC2 fluor cs 100µM[quencher] (no result: GoLoco inh red)
Cc1ccc(CCNC(=O)c2c[nH]c3ccc(S(=O)(=O)Nc4cccc(C(F)(F)F)c4)cc3c2=O)cc1	Tau fibril ThT inconclusive, Tau fibril FP 7.9µM, Tau fluor cs inconclusive (no result: GoLoco inh red)
CC[N+](CC)(CC)CCOc1cccc(OCC[N+](CC)(CC)CC)c1OCC[N+](CC)(CC)CC	GoLoco inh red 10µM
C[C@@H]1C(=O)N(S(=O)(=O)c2ccccc2[N+](=O)[O-])[C@H]1c1ccc(-c2ccccc2)cc1	none (no result: Tau fibril ThT, GoLoco inh red, Tau fibril FP, Tau fluor cs)
C[C@@H]1C(=O)O[C@H]2C[C@@]34[C@H]5C[C@@H](C(C)(C)C)[C@]36[C@H](OC(=O)[C@H]6O)O[C@]4(C(=O)O5)[C@]21O	none (no result: Tau fibril ThT, GoLoco inh red, Tau fibril FP, Tau fluor cs)
COc1ccc(-n2cc(-c3ccc4c(c3)OCO4)n(CC(=O)Nc3cccc(C)c3C)c2=O)c(OC)c1	Tau fibril ThT inconclusive (no result: GoLoco inh red)
CN(C(=O)c1c[nH]c2ccc(S(=O)(=O)Nc3cccc(C(F)(F)F)c3)cc2c1=O)C1CCCCC1	none (no result: GoLoco inh red)
Cc1ccc(Nc2nc(CSc3nnnn3-c3ccccc3)cs2)cc1	Tau fibril ThT inconclusive, Tau fluor cs 11.2µM[quencher]
CCC(CC)C(=O)Nc1cccc(-c2nc3ncccn3c2C)c1	none (no result: GoLoco inh red)
O=C(Oc1ccc([N+](=O)[O-])cc1)c1cccnc1	Tau fibril ThT inconclusive
CSc1nncc(/C(C)=N\Nc2cccc(C)c2)n1	Tau fibril ThT inconclusive
CC(=O)Nc1ccc(Nc2ccc3cc(S(=O)(=O)N4CCCCC4)ccc3n2)cc1	Tau fibril ThT inconclusive, Tau fluor cs 14µM[quencher] (no result: GoLoco inh red)
c1coc(C2Nc3cccc4cccc(c34)N2)c1	Tau fibril ThT 11.2µM, Tau fibril FP inconclusive, TR SRC2 fluor cs inconclusive, Tau fluor cs 7.94µM[quencher]
C[n+]1ccccc1C1CCCC/C1=N\NC(N)=S (stereo unspecified)	GoLoco inh red 10µM
CC(N)(C(=O)O)c1cccc(CC(=O)O)c1 (stereo unspecified)	none
O=C(Oc1ccc(NC2=C(Cl)C(=O)c3ccccc3C2=O)cc1)c1ccc([N+](=O)[O-])cc1	Tau fibril ThT 3.2µM, Tau fibril FP inconclusive, Tau fluor cs 2.8µM[quencher]
CC(C[N+](C)(C)C)OC(=O)C1(c2ccccc2)CCCC1 (stereo unspecified)	none
CCN(CCNC(=O)c1ccc(CSc2nc3ccncc3[nH]2)cc1)c1ccccc1	Tau fibril ThT inconclusive, Tau fluor cs 25µM[quencher]
Cc1cc(=O)c2c(O)c3c(O)cc(=O)c4c3c3c(cc(O)c1c23)C(C)(C)C=4O	Tau fibril ThT 8.9µM, GoLoco inh red 0.63µM, TR SRC2 fluor cs inconclusive, Tau fluor cs inconclusive
C[C@@H]1CCC2[C@](C)(CO)[C@@H](O)CC[C@]2(C)[C@]12CCC(CO)(CCO)O2 (stereo partly specified)	none
CN(CCc1ccccn1)c1ccc2c(c1)C(=O)c1ccccc1-2	none (no result: Tau fibril ThT, TRb SRC2 PPI, Tau fibril FP, TR SRC2 fluor cs, Tau fluor cs)
C=CCOC(=O)C1(C(NC(=O)OC)c2ccccc2)C(=O)Cc2ccccc21 (stereo unspecified)	none
O=C1CCCC1C(O)c1ccc2ccccc2c1 (stereo unspecified)	Tau fibril ThT inconclusive, Tau fibril FP inconclusive, Tau fluor cs inconclusive
Cc1ccc2c(c1)N(CC(=O)NCc1cccc(Cl)c1)C(=O)c1cccnc1O2	none (no result: GoLoco inh red)
C=CCNC(=O)N1CCc2nc(-c3ccccc3)c3c(c2C1)CO[C@@H](C)C3	none
COc1ccc(C(=O)/C=C/c2ccc(OC)cc2OC)c(O)c1	Tau fibril ThT 17.8µM
COc1cc2c(cc1O)[C@@H](c1cc(O)c(O)c(OC)c1)[C@@](O)(C(=O)O)[C@@H](CO)[C@@H]2O	none (no result: Tau fibril ThT, TRb SRC2 PPI, Tau fibril FP, TR SRC2 fluor cs, Tau fluor cs)
O=C(O)c1c(Cl)c(Cl)c(Cl)c(Cl)c1-c1c2cc(I)c(=O)c(I)c-2oc2c(I)c(O)c(I)cc12	Tau fibril ThT 3.2µM, TRb SRC2 PPI 5µM, TR SRC2 fluor cs 2.8µM[fluorescent], Tau fluor cs 1.6µM[fluorescent]
NC(=O)C1(NC(=O)[C@@H]2CC3(CC(c4cccc(NC(=O)c5cc([N+](=O)[O-])cc([N+](=O)[O-])c5)c4)=NO3)CN2C(=O)c2ccccc2)CC1 (stereo partly specified)	Tau fibril FP inconclusive, Tau fluor cs 25µM[quencher]
CC[n+]1ccc(C[n+]2ccccc2)c2ccccc21	Tau fibril ThT inconclusive, GoLoco inh red 18µM, Tau fibril FP inconclusive
Cc1ccc(NC(=O)C(Cc2c[nH]c3ccccc23)NC(=O)OC(C)(C)C)c(C)c1 (stereo unspecified)	Tau fluor cs inconclusive (no result: GoLoco inh red)
O=[N+]([O-])C(CO)(CO)CO	none (no result: Tau fibril ThT, GoLoco inh red, Tau fibril FP, Tau fluor cs)
Cc1ccc(C)c(CSc2nnc(-c3ccccn3)n2N)c1	none
O=C(Nc1ccc2c(c1)OCCO2)c1cc2sccc2n1Cc1ccc(F)cc1	Tau fluor cs inconclusive
C=CCn1c(N)c(C(=O)NCC2CCCO2)c2nc3ccccc3nc21 (stereo unspecified)	none (no result: GoLoco inh red)
